NS1 inh: influenza NS1 inhibition; Potency, µM (titrated, usually from 46.1 µM); 270,000 compounds, 0.4% hits; AID 2326; calls by dose curve; also: actives are rising curves; nearly all actives have a fitted effect of over 50% in size
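Read-out: OD600 growth recovery of NS1-expressing budding yeast. Cells grown overnight at 30C in -URA glucose medium, washed, resuspended and diluted 1:100 in 2% galactose assay medium, pH 6.0. Same strain lacking NS1 served as positive control.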
Pf growth 48h: inhibits P. falciparum growth in the first generation, 48 h. P. falciparum luciferase growth in erythrocytes, 48 h. Potency, µM (series often up to 28.7 µM), hits mostly inhibitors. 310,000 compounds, 5.9% hits. AID 504832
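In quantitative HTS format, infected erythrocytes bearing luciferase-reporter parasites were treated for a single generation at 37 C. Luminescence after adding detection reagent served as the growth measure.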
SARS PLP yeast: SARS-CoV PLP inhibition in yeast. S. cerevisiae expressing SARS-CoV PLpro, growth rescue. 330,000 compounds, 0.19% hits. Potency, µM (highest dose often 32.9 µM), usual class: activators. AID 485353; calls by dose curve; also: nearly all actives have a fitted effect of over 55% in size
Pf growth 96h: P. falciparum growth inhibition at 96 hour, primary screen for plastid delayed-death inhibitors; Potency, µM (doses to about 28.7 µM), usual class: inhibitors; P. falciparum luciferase reporter growth, 96 h; 320,000 compounds, 6.9% hits; AID 504834
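96 h incubation, 37 C, 5% CO2, of luciferase-reporter P. falciparum-infected RBCs (2% hematocrit, 0.05% parasitemia final) with test compounds; endpoint luminescence.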
Each line names hits and unclear results; the compound was inactive in the other large screens. A selection: hits, their analogues and other compounds. The true share with any hit is near 10%. Unless noted, calls follow the shape of the dose curve; as a rule, active = well fitted inhibition curve with a large enough effect; inconclusive = small, poorly fitted or top-dose-only effect, or another doubt; inactive = no such curve, though single readings can be large or run the other way.

Cc1cc(C)c(C#N)c(SCCS(=O)(=O)c2ccc(C(C)(C)C)cc2)n1	Pf growth 48h 7.4µM (no result: Pf growth 96h)
N[C@H](Cc1ccccc1)c1nn[nH]n1	none (no result: Pf growth 48h, SARS PLP yeast, Pf growth 96h)
Cc1nc2ccccc2c(=O)n1Nc1cccc(Cl)c1	Pf growth 48h 2.9µM, Pf growth 96h 5.9µM
CC(=O)OC(c1nc2ccccc2c(=O)n1C1CC2(OC1=O)c1ccccc1N1C(=O)C(C)(C)N(O)C12)C(C)C (stereo not drawn)	Pf growth 48h 2.1µM, Pf growth 96h 10µM
CC(C)(C)C1CCC(OC(=O)c2ccncc2)CC1 (stereo not drawn)	Pf growth 48h 12µM
C=CCCC(=O)N1CCCC(Cc2cccc(Cl)c2)(C(=O)OCC)C1 (stereo not drawn)	Pf growth 96h 12µM
CCOC(=O)Cc1csc(SCC(=O)NC2CCS(=O)(=O)C2)n1 (stereo not drawn)	Pf growth 48h inconclusive (no result: NS1 inh)
O=C(CCl)Nc1ncc(S(=O)(=O)c2ccc([N+](=O)[O-])cc2)s1	none (no result: NS1 inh, Pf growth 48h, Pf growth 96h)
COCC1CCN(C(=O)C2CCC(=O)N(Cc3cccc(F)c3)C2)CC1 (stereo not drawn)	SARS PLP yeast inconclusive
CN(C)c1cc[n+](CC(=O)Nc2ccc(Cl)c([N+](=O)[O-])c2)cc1	Pf growth 48h 1.17µM
CCOc1ccc(C2NC(=O)NC(C)=C2C(=O)OCc2ccccc2)cc1 (stereo not drawn)	none
COc1cc(/C=C(/C#N)c2nc3ccccc3[nH]2)ccc1Oc1ncccc1[N+](=O)[O-]	Pf growth 48h 15µM, Pf growth 96h inconclusive
COC(=O)C1CCN(C(=O)C2CCC(=O)N(CCc3cccc(F)c3)C2)CC1 (stereo not drawn)	SARS PLP yeast inconclusive, Pf growth 96h inconclusive
O=c1c2c(ncn2C2CCCC2)n(Cc2ccccc2)c(=O)n1CCOc1ccc(Br)cc1	Pf growth 48h 13µM, Pf growth 96h 13µM
COc1ccc(NC(=S)N2CCN(c3ccccn3)CC2)cc1OC	Pf growth 96h 7.38µM
CC1(C)C(=O)Nc2ccccc2N1C(=O)COc1cc(Cl)ccc1Cl	Pf growth 48h 12µM, Pf growth 96h inconclusive (no result: NS1 inh)
Cc1cccc(Nc2c([N+](=O)[O-])c(=O)n(C)c3ccccc23)c1	Pf growth 48h 15µM, Pf growth 96h 10µM
CCOc1ccccc1N/C(=N/c1nc(C)cc(C)n1)NC(=O)Nc1ccc(Cl)c(Cl)c1	Pf growth 48h inconclusive
Cc1cc(Nc2ccc(Cl)cc2)nc(NCc2ccccc2)n1	Pf growth 48h 0.928µM, Pf growth 96h 0.522µM
Cc1ccnc(SCCn2c(N3CCN(C)CC3)nc3c2c(=O)[nH]c(=O)n3C)n1	NS1 inh inconclusive
O=C1CN(C(=O)COc2c(F)c(F)cc(F)c2F)c2ccccc2N1	Pf growth 48h inconclusive
COc1cc(OC)c(N(C)S(=O)(=O)c2cccc(C(=O)OCC(=O)c3c[nH]c4ccccc34)c2)cc1Cl	NS1 inh inconclusive, Pf growth 48h 1.9µM, Pf growth 96h inconclusive
CCOc1ccc(C(O)C(CN2CCOCC2)c2ccccc2)cc1 (stereo not drawn)	NS1 inh inconclusive, Pf growth 48h inconclusive, Pf growth 96h 10.4µM
COc1ccc(S(=O)(=O)N2CCCCC2)cc1NC(=O)CSc1ncccn1	Pf growth 48h inconclusive, Pf growth 96h 11.7µM (no result: NS1 inh)
CCOC(=O)c1c(NC(=S)Nc2ccccc2)sc2c1CCN(CCc1ccccc1)C2	NS1 inh inconclusive, Pf growth 48h 13µM, Pf growth 96h 2.3µM
CCCn1c(N)c(C(=O)CSc2nnc(Cc3cccs3)n2C2CC2)c(=O)n(C)c1=O	Pf growth 48h 4.65µM, Pf growth 96h 4.15µM (no result: NS1 inh)
CC(C)(CNC(=S)NCCc1ccccc1)CNC(=S)NCCc1ccccc1	Pf growth 48h 13µM, Pf growth 96h inconclusive
CC(C)C[C@@H](NC(=O)C1CCC(CNC(=O)[C@H](Cc2ccccc2)NC(=O)OC(C)(C)C)CC1)C(=O)O (stereo partly drawn)	none
COc1ccc(CC(=O)N2CCCC2)c(OC)c1	none
O=C(N/N=C/c1cccnc1)c1cccc(Br)c1	SARS PLP yeast inconclusive, Pf growth 96h 6.6µM
COc1ccccc1N1CC(O)=C(c2nc3ccccc3c(=O)[nH]2)C1=N	Pf growth 48h 9.28µM
C=CCn1c(SCC(=O)c2c(N)n(C3CC3)c(=O)[nH]c2=O)nnc1-c1ccccc1OC	Pf growth 48h inconclusive, Pf growth 96h 12µM (no result: NS1 inh)
Cc1ccccc1OCC(O)CN1CCN(CC(O)COc2ccccc2C)C(C)C1 (stereo not drawn)	Pf growth 48h 9.3µM, Pf growth 96h inconclusive
CC1(S(=O)(=O)O)CC(=O)c2ccccc2C1=O (stereo not drawn)	Pf growth 48h 15µM, Pf growth 96h 1.7µM
CC(C)CC(c1nnnn1Cc1ccc(F)cc1)N1CCC(C(N)=O)CC1 (stereo not drawn)	none (no result: NS1 inh)
CC(=O)c1cccc(NC(=O)c2cccc(S(=O)(=O)N3CCOCC3)c2)c1	none
CC(C)CCN1C(=O)c2ccc(C(=O)NCC3CCCO3)cc2C1=O (stereo not drawn)	Pf growth 96h 4.1µM
O=C(Nc1ccccc1)C1(c2ccccc2)CC1(Cl)Cl (stereo not drawn)	Pf growth 48h 3.7µM, Pf growth 96h 1.7µM
CCn1cnc2scc(-c3ccc(OC)cc3)c2c1=O	Pf growth 96h 10µM
CC(C)N1CCc2c(sc(NC(=O)c3ccc([N+](=O)[O-])o3)c2C(N)=O)C1	Pf growth 48h 13µM, Pf growth 96h 4.7µM
CCN(CC)CCNC(=O)c1ccc(NC(=O)/C=C/c2cc(OC)c(OC)c(OC)c2)cc1	Pf growth 48h 5.2µM, Pf growth 96h inconclusive (no result: NS1 inh)
CCOc1cc(/C=C2/NC(=O)NC2=O)cc(Br)c1OCc1ccc(C(=O)O)cc1	none (no result: NS1 inh)
O=C(NCCc1ccc(Cl)cc1)C1COc2ccccc2O1 (stereo not drawn)	none
CCN(CC)C(=O)c1oc2ccc(S(=O)(=O)N3CC(C)CC(C)C3)cc2c1C (stereo not drawn)	Pf growth 48h inconclusive
Cc1cc2occ(CC(=O)N(C)CC(=O)Nc3ccccc3C(F)(F)F)c2cc1C	none (no result: NS1 inh)
Cc1ccc(CNC(=O)COC(=O)c2cc(C)oc2C)cc1	none (no result: NS1 inh)
[O-][n+]1onc2c1CCC(=N/O)/C2=N\Nc1ccccc1	Pf growth 48h 7.4µM, Pf growth 96h 4.7µM
O=C(NCCN1CCc2ccccc2C1)Nc1ccc(F)cc1	none
COc1ccc(CC2(CO)CCN(S(=O)(=O)c3sccc3C)CC2)cc1	Pf growth 48h inconclusive, Pf growth 96h 11.7µM
COc1ccc(C(=O)COC(=O)CCNS(=O)(=O)c2ccccc2)cc1Br	none
CC1CCCCN1CCCNC(=O)c1nn(C)c2c1CS(=O)(=O)c1ccccc1-2 (stereo not drawn)	Pf growth 96h 11.7µM
CCCc1cc(=O)oc2cc(C)cc(OC(C)C(=O)NCc3ccncc3)c12 (stereo not drawn)	Pf growth 48h 3.29µM, Pf growth 96h 2.94µM
Cc1cccc(C)c1NC(=O)CNC(=O)Cc1ccccc1[N+](=O)[O-]	none
Cc1ccc(F)cc1NC(=O)CSCc1nc2sc(C)c(C)c2c(=O)[nH]1	none (no result: NS1 inh)

From PubChem
